Results as given in PubChem BioAssay (NCATS).
Results filed as inconclusive are left out. Active and inactive are the calls of the source. Calls come from the whole dose curve; as a rule, active = well fitted curve in the direction sought with a large enough effect; inconclusive = small, poorly fitted or top-dose-only effect, or another doubt; inactive = no such curve, though single readings can be large; an effect the other way counts as inactive or inconclusive.

How the values were obtained:
[1] = qHTS of pediatric cancer cell lines to identify multiple opportunities for drug repurposing: Primary screen for NB-EBc1 cells (AID 1347095); note: potency is the fitted concentration of half-maximal effect
In short: (§1)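 Cells seeded at 500-1,000 cells/well in growth media, rested 5 hours at 37 degrees C, 5% CO2, then dosed; MIPE compounds at 11-point (from 0.78 nM) and NPC at 8-point (from 0.59 nM) final concentrations. Viability by CellTiter-Glo luminescence after 48 hours.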

[2] = qHTS of pediatric cancer cell lines to identify multiple opportunities for drug repurposing: Primary screen for U-2 OS cells (AID 1347096); note: nearly all actives have a fitted effect of over 50% in size; note: potency is the fitted concentration of half-maximal effect
In short: (§2)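 Cells (500-1,000/well) in growth media were settled 5 h at 37 degrees C, then given compounds for 48 h. Viability was read as CellTiter-Glo luminescence. Primary runs used MIPE at 11 points (0.78 nM-46 µM) and NPC at 8 points (0.59 nM-46 µM); follow-ups used 11 points.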

[3] = qHTS of pediatric cancer cell lines to identify multiple opportunities for drug repurposing: Primary screen for Saos-2 cells (AID 1347097); note: nearly all actives have a fitted effect of over 40% in size; note: potency is the fitted concentration of half-maximal effect
In short: as §1

[4] = qHTS of pediatric cancer cell lines to identify multiple opportunities for drug repurposing: Primary screen for SK-N-SH cells (AID 1347098); note: nearly all actives have a fitted effect of over 65% in size; note: potency is the fitted concentration of half-maximal effect
In short: (§3)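 Cells (500-1,000/well) rested 5 h, then received compounds for 48 h; metabolically active cells were measured by CellTiter-Glo luminescence. Final concentrations spanned up to 46 µM (MIPE, 11-point) or 0.59 nM-46 µM (NPC, 8-point) in primary screens, 11-point in follow-ups.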

[5] = qHTS of pediatric cancer cell lines to identify multiple opportunities for drug repurposing: Primary screen for NB1643 cells (AID 1347099); note: nearly all actives have a fitted effect of over 50% in size; note: potency is the fitted concentration of half-maximal effect
In short: as §1

[6] = qHTS of pediatric cancer cell lines to identify multiple opportunities for drug repurposing: Primary screen for LAN-5 cells (AID 1347100); note: potency is the fitted concentration of half-maximal effect
In short: as §2

[7] = qHTS of pediatric cancer cell lines to identify multiple opportunities for drug repurposing: Primary screen for BT-12 cells (AID 1347101); note: nearly all actives have a fitted effect of over 25% in size; note: potency is the fitted concentration of half-maximal effect
In short: as §3

[8] = qHTS of pediatric cancer cell lines to identify multiple opportunities for drug repurposing: Primary screen for Rh18 cells (AID 1347102); note: nearly all actives have a fitted effect of over 65% in size; note: potency is the fitted concentration of half-maximal effect
In short: as §2

[9] = qHTS of pediatric cancer cell lines to identify multiple opportunities for drug repurposing: Primary screen for OHS-50 cells (AID 1347103); note: nearly all actives have a fitted effect of over 40% in size; note: potency is the fitted concentration of half-maximal effect
In short: as §3

[10] = qHTS of pediatric cancer cell lines to identify multiple opportunities for drug repurposing: Primary screen for RD cells (AID 1347104); note: nearly all actives have a fitted effect of over 55% in size; note: potency is the fitted concentration of half-maximal effect
In short: as §1

[11] = qHTS of pediatric cancer cell lines to identify multiple opportunities for drug repurposing: Primary screen for Rh41 cells (AID 1347108); note: nearly all actives have a fitted effect of over 70% in size; note: potency is the fitted concentration of half-maximal effect
In short: as §1

[12] = qHTS of pediatric cancer cell lines to identify multiple opportunities for drug repurposing: Confirmatory screen for NB1643 cells (AID 1347109); note: potency is the fitted concentration of half-maximal effect; nearly all actives have a fitted effect of over 45% in size
In short: as §2

[13] = qHTS of pediatric cancer cell lines to identify multiple opportunities for drug repurposing: Confirmatory screen for A673 cells (AID 1347110);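 note: potency is the fitted concentration of half-maximal effect; cells exposed to compound for 48 h before the viability read; nearly all actives have a fitted effect of over 65% in size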
In short: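 A673 cells at 500-1,000 cells/well were dosed 5 h after plating, in dilution series up to 46 uM final; primary runs used 8 or 11 points and confirmatory runs used 11 points. Viability was read by CellTiter-Glo luminescence after 48 h, against DMSO and 2.3 uM bortezomib controls.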

[14] = qHTS of pediatric cancer cell lines to identify multiple opportunities for drug repurposing: Confirmatory screen for SK-N-MC cells (AID 1347111);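 note: potency is the fitted concentration of half-maximal effect; cells exposed to compound for 48 h before the readout; nearly all actives have a fitted effect of over 70% in size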
In short: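 Metabolically active cells were quantified by ATP-dependent luminescence (CellTiter-Glo, 15 min at room temperature) following 48 h treatment. Cells had been plated at 500-1,000 per well and settled for 5 h beforehand.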

[15] = qHTS of pediatric cancer cell lines to identify multiple opportunities for drug repurposing: Confirmatory screen for BT-12 cells (AID 1347112); note: nearly all actives have a fitted effect of over 55% in size; note: potency is the fitted concentration of half-maximal effect
In short: as §2

[16] = qHTS of pediatric cancer cell lines to identify multiple opportunities for drug repurposing: Confirmatory screen for LAN-5 cells (AID 1347113); note: potency is the fitted concentration of half-maximal effect; nearly all actives have a fitted effect of over 65% in size
In short: as §2

[17] = qHTS of pediatric cancer cell lines to identify multiple opportunities for drug repurposing: Confirmatory screen for DAOY cells (AID 1347114)
In short: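 Viability measured as metabolically active cells via CellTiter-Glo luminescence following 48 hours of compound exposure, 11-point dilutions in confirmatory testing. 500-1,000 cells/well plated 5 hours before dosing; controls were DMSO and 2.3 µM bortezomib.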

[18] = qHTS of pediatric cancer cell lines to identify multiple opportunities for drug repurposing: Primary screen for control Hh wild type fibroblast cells (AID 1347106);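 note: series mostly up to about 46 µM; a drop in luminescence marks cytotoxicity and a rise apparent proliferation; nearly all actives have a fitted effect of over 55% in size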
In short: as §2

[19] = qHTS of pediatric cancer cell lines to identify multiple opportunities for drug repurposing: Primary screen for MG 63 (6-TG R) cells (AID 1347105); note: nearly all actives have a fitted effect of over 50% in size
In short: as §1

[20] = qHTS of pediatric cancer cell lines to identify multiple opportunities for drug repurposing: Primary screen for Rh30 cells (AID 1347107); note: series mostly up to about 46 µM; nearly all actives have a fitted effect of over 75% in size
In short: as §2

Measured: Potency

CO[C@@H]1[C@@H](OC)[C@H](C)[C@@](O)(CC(=O)O)O[C@H]1[C@H](C)[C@H]1O[C@@]2(CC[C@@](C)([C@H]3CC[C@@](C)([C@@H]4O[C@@H]([C@H]5O[C@](C)(O)[C@H](C)C[C@@H]5C)C[C@@H]4OC4C[C@H](OC)[C@@H](OC)[C@H](C)O4)O3)O2)C[C@H](O)[C@H]1C (stereo not given in full)
active: [1] 0.266 µM | [2] 8.41 µM | [3] 5.31 µM | [4] 2.44 µM | [5] 0.841 µM | [6] 1.06 µM | [7] 0.347 µM | [8] 3.76 µM | [9] 0.389 µM | [10] 4.73 µM | [11] 4.22 µM | [12] 0.737 µM | [13] 2.61 µM | [14] 1.31 µM | [15] 0.657 µM | [16] 0.522 µM | [17] 1.85 µM

CCCCC(O)/C=C(C)/C=C/C=C/C(=O)N1CCCC1=O (stereo not given)
inactive: [1] | [2] | [3] | [4] | [5] | [6] | [7] | [8] | [9] | [10] | [18] | [11]

N#CSCC(=O)O
inactive: [1] | [2] | [3] | [4] | [5] | [6] | [7] | [8] | [9] | [10] | [19] | [18] | [11]

CN1CCC(=C2c3ccccc3CCc3cccnc32)CC1
inactive: [1] | [2] | [3] | [4] | [5] | [6] | [7] | [8] | [9] | [10] | [19] | [11]

CCN(CC)CCN
inactive: [1] | [2] | [3] | [4] | [5] | [6] | [7] | [8] | [9] | [19] | [18] | [20] | [11]

Oc1ccccc1
inactive: [1] | [2] | [3] | [4] | [5] | [6] | [7] | [8] | [9] | [10] | [19] | [20] | [11]

CCCCCC1Nc2cc(C(F)(F)F)c(S(N)(=O)=O)cc2S(=O)(=O)N1 (stereo not given)
inactive: [1] | [2] | [3] | [4] | [5] | [6] | [7] | [9] | [10] | [19] | [18] | [20] | [11]

COC(=O)c1cc(S(N)(=O)=O)ccc1OC
inactive: [1] | [2] | [3] | [4] | [5] | [6] | [7] | [9] | [10] | [19] | [18] | [20] | [11]

CCCCCCn1c(=O)c2c(ncn2C)n(C)c1=O
inactive: [1] | [2] | [3] | [4] | [5] | [6] | [7] | [8] | [10] | [18] | [11]

OC1(c2ccc(Cl)cc2)CCNCC1
inactive: [1] | [2] | [3] | [4] | [5] | [6] | [7] | [8] | [10] | [19] | [18] | [20] | [11]

COCCc1ccc(OCC2CO2)cc1 (stereo not given)
inactive: [1] | [2] | [3] | [4] | [5] | [6] | [7] | [8] | [10] | [19] | [18] | [20] | [11]

O=C(O)c1[nH]n(-c2ccc(S(=O)(=O)O)cc2)c(=O)c1N=Nc1ccc(S(=O)(=O)O)cc1
inactive: [1] | [2] | [3] | [4] | [5] | [6] | [7] | [8] | [19] | [18] | [20]

CC(C)(C)C(O)/C=C/c1ccc2c(c1)OCO2 (stereo not given)
inactive: [1] | [2] | [3] | [4] | [5] | [6] | [7] | [8] | [10] | [19] | [18] | [20]

CCOC(=O)Oc1ccc(CCNC(=O)[C@H](CCSC)NC(C)=O)cc1OC(=O)OCC
inactive: [1] | [2] | [3] | [4] | [5] | [6] | [7] | [8] | [10] | [19] | [18] | [20] | [11]

CCS(=O)(=O)c1ccc(OC)c(C(=O)OC)c1
inactive: [1] | [2] | [3] | [4] | [5] | [6] | [7] | [8] | [10] | [19] | [18] | [20] | [11]

O=C(O)C(=O)Nc1cccc(-c2nn[nH]n2)c1
inactive: [1] | [2] | [3] | [4] | [5] | [6] | [7] | [8] | [10] | [19] | [18] | [20] | [11]

CNC(=O)c1cnn(-c2nc(N)c3ncn([C@@H]4O[C@H](CO)[C@@H](O)[C@H]4O)c3n2)c1
inactive: [1] | [2] | [3] | [4] | [5] | [6] | [7] | [9] | [10] | [19] | [18] | [20] | [11]

O=C(CCCCC(=O)Nc1c(I)cc(I)c(C(=O)O)c1I)Nc1c(I)cc(I)c(C(=O)O)c1I
inactive: [1] | [2] | [3] | [4] | [5] | [6] | [7] | [8] | [10] | [19] | [18] | [20] | [11]

CN(C)CCN1CCN(c2cccc(Cl)c2)C1=O
inactive: [1] | [2] | [3] | [4] | [5] | [6] | [7] | [9] | [10] | [19] | [18] | [20] | [11]

c1ccc2c(c1)CCc1ccccc1N2
inactive: [1] | [2] | [3] | [4] | [5] | [6] | [7] | [8] | [10] | [19] | [18] | [20] | [11]

CC(=O)N1CCN(c2ccc(O)cc2)CC1
inactive: [1] | [2] | [3] | [4] | [5] | [6] | [7] | [8] | [10] | [19] | [18] | [20] | [11]

CCOC(=O)OCC/C(SC(=O)OCC)=C(\C)N(C=O)Cc1cnc(C)nc1N
inactive: [1] | [2] | [3] | [4] | [5] | [6] | [7] | [8] | [10] | [19] | [18] | [20] | [11]

Cc1ccc(C(=O)Oc2ccc(C(O)CNC(C)(C)C)cc2OC(=O)c2ccc(C)cc2)cc1 (stereo not given)
inactive: [1] | [2] | [3] | [4] | [6] | [8] | [19] | [18] | [20] | [15]
active: [5] 0.001 µM | [7] 6.17 µM | [13] 0.0928 µM | [14] 11.7 µM

Cc1cccc(OCC(O)CNC(C)(C)C)c1C (stereo not given)
inactive: [1] | [2] | [3] | [4] | [5] | [6] | [7] | [9] | [10] | [19] | [18] | [20] | [11]
